Calls of active or inactive are those of the source.
assay: changes in parasitized red cell lysis, either direction – P. falciparum Indochina, OD700, 3 h, PSAC antagonist project, primary screen (AID 1156); settings: P. falciparum-infected erythrocytes, osmotic lysis, higher = more signal, called active from +8 up or from −8 down

z-score, inactive:
O=C1C[C@]2(c3ccc([N+](=O)[O-])cc3)C(=O)N(Cc3ccccc3)c3cc(CO)ccc3[C@H]2N1CC12CC3CC(CC(C3)C1)C2 -0.401, Cc1c(NC(=O)/C(C#N)=C/C=C/c2ccc(N(C)C)cc2)c(=O)n(-c2ccccc2)n1C -0.164, COCCOC(=O)N1C(=O)[C@@]2(c3ccccc31)[C@H](c1ccc(OCCO)cc1)N1[C@H](c3ccccc3)[C@H](c3ccccc3)OC(=O)[C@H]1[C@@H]2C(=O)Nc1nc2ccccc2s1 -0.214, COCCCNC(=O)[C@@]1(Sc2ccc(C)cc2)CC(=O)N(Cc2cc(C(F)(F)F)cc(C(F)(F)F)c2)[C@@H]1c1ccc(CO)cc1 1.03, CCCC[C@@H]1C[C@H]1[C@@H](NC(=O)c1ccccc1)c1ccc(Cl)cc1 -0.573, CC(C)C(CO)N1C(=O)[C@]2(C)C3C(=O)OCCC/C=C\[C@H]3OC23C=CCN(c2ccc(Cl)cc2)C(=O)[C@@H]13 (stereo not given in full) 0.787, COC(=O)[C@@]1(Cc2ccc(OC)cc2)[C@H]2c3cc(C(=O)N4CCCC4)n(CCc4cc5ccccc5[nH]4)c3C[C@H]2CN1C(=O)c1ccccc1 1.45, CCCC[C@@H]1C[C@H]1[C@@H](NC(=O)c1cccnc1)c1ccc(-c2ccccc2)cc1 0.219, [N-]=[N+]=Nc1ccccc1[C@@H]1OC(c2ccc(OCCCO)cc2)=N[C@]1(CCS(=O)(=O)c1ccccc1)C(=O)NCCN1CCOCC1 1.9, C[C@@H](OCc1ccccc1)C1NC(=O)[C@@]23C(=O)N[C@@H](Cc4ccccc4)C2[C@H](C)[C@@]2(C)O[C@H]2C3/C=C/C/C=C\CNC(=O)CNC1=O (stereo not given in full) 0.543, C=C(CCCC)/C(=C/C[C@@H](OC(=O)c1ccncc1)c1cccc(OCCO)c1)c1cnc2ccccc2c1 0.902, CC(=O)n1cc(C(O)C2C=CC3C(=O)N(c4ccccc4)C(=O)C3N2Nc2ccccc2)c2ccccc21 (stereo not given) 1.12, C=CCN1C(=O)[C@]2(CC=C)N=C(c3ccc(OCCCO)cc3)O[C@@H]2c2ccccc21 2.64, CCOC(=O)C[C@H]1[C@H](OC(=O)Cc2ccc3c(c2)OCO3)[C@@H](NC(=O)C2CCCCC2)c2cc(OCCCO)ccc2N1C(=O)c1ccc2ccccc2n1 -0.13, O=C1O[C@@H](c2ccccc2)[C@@H](c2ccccc2)N2[C@@H](c3ccccc3OCCO)[C@]3(C(=O)Nc4ccc(C#CC5=CCCCC5)cc43)[C@@H](C(=O)NC[C@H](O)c3ccccc3)[C@H]12 -2.18, O=C1OCC=C[C@H]2OC34C=CCN(Cn5nnc6ccccc65)C(=O)[C@H]3N(CCCCCCO)C(=O)[C@@H]4[C@@H]12 (stereo not given in full) 1.15, COCCCNC(=O)[C@]1(Cc2ccccc2N=[N+]=[N-])N=C(c2ccc(OCCCO)cc2)O[C@@H]1c1ccccc1N=[N+]=[N-] 1.41, CC(C)c1ccc(NN2C(C(O)c3ccco3)C=CC3C(=O)N(c4ccccc4)C(=O)C32)cc1 (stereo not given) 0.626, Cc1ccc(S[C@]2(C(=O)NCC(C)C)CC(=O)N(Cc3ccccc3Cl)[C@@H]2c2ccc(CO)cc2I)cc1 1.24, C=CCC(OC(C)=O)[C@@H]1[C@@H](N(Cc2ccc(-c3ccccc3)cc2)C(=O)c2cccc3ccccc23)c2cc(OCCCO)ccc2N1C(=O)Cc1ccc2ccccc2c1 (stereo not given in full) -0.498, CC=CC(O)C1C=CC2C(=O)N(C)C(=O)C2N1Nc1ccc([N+](=O)[O-])cc1[N+](=O)[O-] (stereo not given) 0.566, CC(C)(C)OC(=O)CC[C@]1(C(=O)NCCN2CCOCC2)N=C(c2ccc(OCCCO)cc2)O[C@H]1c1ccccc1 0.531, CCCCC(=C=CC[C@@H](O)c1ccc(OCCO)cc1)C[C@@H](O)COCc1ccccc1 -0.0577, COC(=O)[C@H](Cc1ccccc1)N1CC(/C=C/C2CC2)=C[C@@H]1[C@@H](O)Cc1ccccc1 -0.427, COCCOC(=O)N1C(=O)[C@@]2(c3cc(C#CCC(C(=O)OC)C(=O)OC)ccc31)[C@H](c1ccc(OCCO)cc1)N1[C@H](c3ccccc3)[C@H](c3ccccc3)OC(=O)[C@H]1[C@@H]2C(=O)N1CCN(c2ncccn2)CC1 0.14
